# Measured values taken from the supplement of paper PMC6555819.
# Key:
# Test in all cases: PBM binding z-score (relative to random genomic background probes); higher = stronger binding; sequences stand for … in GC…GCGATTGACAGCGTAGAATGAAGG
# [1] = system: PPARg:RXRa DBDmut IVT, anti-RXR (DBD mutation: RXRa K156A/R161A, NR concentration 270 nM, RXRa partner concentration 90 nM)
# Procedure, shortened: (§1)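 Binding z-scores were set against random background probes. The data came from custom Agilent 4×180K protein-binding microarrays carrying double-stranded probes with 34-nt variable regions, incubated 1 h with ligand-free nuclear receptor dimers. Partner-specific antibodies detected binding, and scanned fluorescence was regression-normalized.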
# [2] = system: PPARg:RXRa IVT, anti-PPARg (NR concentration 270 nM, RXRa partner concentration 90 nM)
# Procedure, shortened: as §1
# [3] = system: PPARg DBDmut:RXRa IVT, anti-PPARg (DBD mutation: PPARg1 K132A/R137A, NR concentration 270 nM, RXRa partner concentration 90 nM)
# Procedure, shortened: as §1
# [4] = system: PPARg DBDmut IVT, anti-PPARg (DBD mutation: PPARg1 K132A/R137A, NR concentration 270 nM)
# Procedure, shortened: as §1
# [5] = system: PPARg homodimer (NR concentration 180 nM)
# Procedure, shortened: as §1
# [6] = system: PXR:RXRa (NR concentration 270 nM, RXRa partner concentration 90 nM)
# Procedure, shortened: as §1
# [7] = system: PXR homodimer (NR concentration 270 nM)
# Procedure, shortened: as §1
# [8] = system: RARa:RXR (NR concentration 270 nM, RXRa partner concentration 90 nM)
# Procedure, shortened: as §1
# [9] = system: RARa homodimer (NR concentration 270 nM)
# Procedure, shortened: as §1
# [10] = system: RARb:RXRa (NR concentration 270 nM, RXRa partner concentration 90 nM)
# Procedure, shortened: as §1
Sequence,PBM binding z-score [1],PBM binding z-score [2],PBM binding z-score [3],PBM binding z-score [4],PBM binding z-score [5],PBM binding z-score [6],PBM binding z-score [7],PBM binding z-score [8],PBM binding z-score [9],PBM binding z-score [10]
GCTGCTAGGTCAACTGATGGTCAGCCAAAGCTCG,4.84,3.92,0.564,-0.45,1.57,1.39,-0.698,2.93,-0.0572,4.27
CCTACTGGGACAAAGGTCATTGATTCCAATGCTC,5.4,7.14,1.81,1.06,4.59,5.27,2.24,6.06,2,4.45
ATCTCTAGGTAACCAAGTCCAGTGAATGCCGAAC,3.27,2.54,0.49,1.58,0.614,0.0528,0.209,0.268,0.592,0.379
CCTCGGAGGACAACAGGAGGTCAGAGTTGCCAGA,-0.0815,0.313,-0.9,-1.99,2.15,2.36,1.11,2.64,0.759,2.83
TCTAGCAGGCCAGAGGATCACTCAAGAGGTACGG,0.493,-0.268,-0.802,-1.11,-1.15,-0.557,-0.932,-0.354,-1.38,-0.18
AGAATGAGGTTATTAAGATCACGGAATTGCGGTC,3.48,3.23,1.05,1.25,1.1,1.55,1.01,1.86,0.114,1.43
TTACCTAGGTGAAAGGTCGTTGATGCACGCCTTG,5.23,6.14,1.6,0.889,1.73,3.69,0.261,4.82,-0.203,2.38
TCATATAGGTAAGCAGGTGAAAGTCCGTAAGTTA,4.03,3.94,0.357,0.715,0.516,0.257,0.129,0.662,0.214,0.318
CCAACTAGGTCAAGAGGTCAAAGTCCGCTTCCCG,8.09,8.02,4.07,5.47,8.09,6.37,2.79,8.12,3.13,5.34
ATCGAAAGGTCGAGGTGAATATAGAGAAAGGGAA,0.454,2.9,1.3,0.685,1.72,2.6,0.39,3.39,1.13,4.2
ACAGACAGGTGAGTGACGGTAACTCAGCTGGACG,0.522,0.563,0.246,0.557,-0.526,-0.527,-0.705,-0.525,-0.487,0.377
AGAACGAGGGCAAGGAGTTGATAGCACGGGTGGC,2.54,2.09,1.19,-0.462,0.0784,0.742,1.54,0.14,-0.0474,2.15
TCTTGTAGATCAAAGATTAAGAAAGCCGAAGCCT,1.71,0.407,0.363,0.404,-0.224,0.137,-0.525,0.257,0.694,-0.16
GGAACGAGGGCAAGTTGAAAGCAGAGTTTGATGG,3.88,2.91,-0.0232,-0.635,0.201,0.652,0.377,0.519,-0.328,2.53
TCATATAGGTAAACCGGTGAAAGTCCGTAAGTTA,4.14,3.35,0.791,0.416,0.766,0.768,0.578,0.953,0.584,0.426
TCTGCTAGGTCAGTTGGTGAGCTAACGAGCTGCC,2.62,2.7,0.403,1.14,-0.166,-0.0879,-1.19,0.102,-1.25,3.16
TCGGGTAGGTTAGTCGGGGCATTCAGCCAACATA,1.77,1.67,0.234,0.0537,0.765,0.737,0.967,0.254,0.816,1.21
CCTACGGGGCCATCAGGTCATTGATATCAACGTT,1.08,2.4,-0.644,-0.657,1.9,2.18,0.639,2.97,0.686,2.86
TCTGGTTGGTCAAAGGTCACACACTCGAAATGCG,3.03,5.67,2.56,3.21,7.5,6.15,2.71,7.76,4.92,4.96
TATACAGGGACAAAGGCCAGAGTACGAATGTCGA,-0.141,1.3,0.681,0.636,0.776,0.0293,0.479,0.273,0.492,1.54
CGAACTAGGTCAAGGACAGTGCATCTCCGCACGC,8.15,8.09,1.65,0.963,1.3,2.24,0.348,1.94,-0.145,3.97
TGAATGAGATTAAAGATCAGGGAACGTGGCGTCG,-0.695,-0.415,-1.12,-0.126,-0.076,-0.42,-0.498,-0.467,0.0825,-0.19
CCTAGCAGGCAAGGGTCACTCAAGCATTTCGCTT,0.337,0.835,-1.27,-1.7,1.35,2.99,-0.946,3.86,-0.178,3.31
TCTTGTAGATCAGAGGTTAAGAAAGCCGAAGCCT,1.58,2.04,0.138,0.179,0.818,0.951,-0.359,1.48,-0.453,0.915

Sequence,PBM binding z-score [1],PBM binding z-score [2],PBM binding z-score [3],PBM binding z-score [4],PBM binding z-score [5],PBM binding z-score [6],PBM binding z-score [7],PBM binding z-score [8],PBM binding z-score [9],PBM binding z-score [10]
ATACTAAGGTGATCGTGAGGTCGTTGATACTAAC,1.4,1.73,0.74,1.39,1.65,3.74,1.93,2.88,0.716,1.77
TCATATAGGTATATGCTAGGTGAAAGTCCGATCT,2.4,1.07,0.908,1.63,0.436,0.612,0.215,0.893,0.379,0.145
CCGAGTAGGTTGTGGGGCATTCAGGCAACGGTGA,1.04,1.29,-1.06,-0.659,0.736,-0.334,0.115,-0.303,0.109,0.0437
CGTCCAAGGTCATCGGAGGTCAGTGAAGACAGAT,3.14,4.14,0.99,1.08,6.99,7.33,7.36,6.63,3.02,5.5
CAAACTAAGTCACAGAGGTCAAAGTCCGTGCGTA,2.87,3.84,0.32,0.368,4.44,5.86,3.71,6.39,2.59,4.05
AGTCAAAGTTCAGGACGAGGCAACGTAAAGCACG,-0.129,1.26,0.256,0.437,1.12,1.94,0.989,1.89,0.997,4.37
TCTTGTATATCAGCAGGTTAAGAAAGCTGGCCAA,2.07,0.6,0.115,0.41,0.718,0.584,0.0851,0.998,0.982,0.687
TCATATAGGTAAATGCTAGGTGAGAGTCCGATCT,3.83,2.57,0.808,0.825,0.0695,0.187,0.158,0.343,0.662,0.218
ATCTCTAGGTAAGACTCAGTTGAGTGAAGAACGC,1.79,0.839,0.212,0.517,0.307,-0.135,0.188,-0.38,0.696,0.11
CAGACTAGGTCAAGGTCAAAGTCGGTTTGTGCCA,7.69,7.9,3.1,0.467,3.79,5.16,1.76,5.07,1.4,5.05
TCTAGTTGGTCAAAGGTCACAGACTCGAAATGCG,3.8,6.51,1.4,1.43,5.86,6.19,1.54,7.67,3.5,5.12
CTCGAAAGGTCGGTTGAGGTGAGTATTCGGATAA,0.311,0.955,-0.267,0.135,1.02,3.05,-0.0873,2.04,0.255,3.25
TCGTATAGGTAAACAGGTGAAAGTCCGTAAGTTA,2.73,2.33,0.663,0.619,1.46,0.831,0.735,1.22,1.47,0.797
CCTCCTGGGCCAAAGGTCATTGATTCCAATGCTC,1.03,4.67,-0.712,-0.452,3.43,5.26,1.79,5.99,0.948,4.3
TCTGACAGGTGAAGGTAACTCAGGTACGCAGTCG,2.21,1.39,0.246,-0.0142,0.45,0.483,-0.371,0.82,0.0675,1.28
CGTCCAAGGTCAGAGAGCTCAGTGAATGCCGAGT,2.67,1.84,-0.717,-0.346,1.67,2.14,0.855,2.37,0.367,4.6
GATACAGGGTCGAGGCCAGAGTACGCGTATTGAT,-0.175,0.711,-0.769,-0.92,0.109,0.68,-0.735,1.37,-0.498,1.91
TCTATTAGTTGCAGGGCAACCGACGAGTCCGTTT,2.17,1.01,0.15,1.26,0.494,0.353,0.498,0.391,0.736,0.851
CCACGGAGGACAACAGGAGGTCAGAGCTGCCAGA,-0.448,0.453,-0.512,-0.952,1.79,2.21,0.52,2.53,1.2,2.99
ATCTATAGGTAAAGATAGTTCAGTGAATGCAAAT,1.2,1.29,0.937,1.26,0.82,1.65,0.751,0.916,0.797,0.78
TTACCAATGTGAGCTGAGGTCGTTGATCCAACTC,-0.252,-0.0612,0.679,-0.281,-0.49,2.46,0.562,1.53,-0.185,0.439
TCTAGTTGCTCACGGAGGTCACACACGACGGGTA,1.58,2.24,0.833,0.565,2.53,4,0.832,4.2,0.559,3.25
TCTGCTAGGTCAGTTGGTCAGCGAACGAGCTGCC,2.76,3.21,-0.0304,0.518,0.0639,0.0473,-0.82,0.461,-1.14,3.55
GTACCAAAGTGAATAGGTCGTTGATGAGTAGGCG,-0.402,-0.0847,0.259,-0.53,0.312,-0.00367,-0.196,0.176,0.281,0.279
